Reference: PubChem BioAssay (Tox21)
Values joined by “and” are separate entries in the source; they are usually repeats but may differ in a detail not shown here. Equal values may be shown once. Results filed as inconclusive are left out. A call without a number means that no potency is given here. More than one record can exist for a structure, and the calls need not agree. Active and inactive are the calls of the source. The call rests on the fitted dose curve; in most records, active means well fitted cell-killing curve with a large enough effect in the repeat runs; inconclusive means weak or mixed curves, or effect the other way; inactive means no such curve, though single readings can be large or run the other way.

test: qHTS assay to identify small molecule antagonists of the thyroid receptor (TR) signaling pathway - cell viability counter screen (AID 743064); settings: GH3.TRE-Luc viability, CellTiter-Fluor, 24 h; series mostly up to 70.3 µM; further: nearly all actives have a fitted effect of over 50% in size
Source text: National Center for Advancing Translational Sciences [NCATS]
NIH Chemical Genomics Center [NCGC]
U.S. Environmental Protection Agency [EPA]
National Institutes of Environmental Health Sciences [NIEHS]
National Toxicology Program [NTP]
U.S. Food and Drug Administration [FDA]
Thyroid receptor (TR), a nuclear hormone receptor, plays an important role in development, proliferation, differentiation, metabolism, brain function, and cardiovascular system. […] To profile the Tox21 10K compound library in TR signaling, a cell-based GH3-TRE-Luc assay (GH3.TRE-Luc cell line, developed by the laboratory of Dr. Albertinka J. Murk, Wageningen University) was used to measure the inhibition of TR. GH3 (rat pituitary tumor) cells stably expressing a TR activity sensor consisting of two TR response elements and a luciferase reporter gene. The cytotoxicity of the Tox21 compound library against the GH3.TRE-Luc cell line was tested in parallel by measuring the cell viability using CellTiter-Fluor assay (Promega, Madison, WI) in the same wells.
Tox21 Assay Protocol Summary:
GH3.TRE-Luc cells were dispensed at 1500 cells/4 uL/well into 1536-well white solid bottom plates using a Multidrop Combi dispenser (Thermo Fisher Scientific Inc., Waltham, MA). After the assay plates were incubated at 37 C for 4 hours, 23 nL of library compound or DMSO controls was transferred to the assay plates by a pintool station (Kalypsys, San Diego, CA), followed by addition of 1 ul of T3 (1 nM, final concentration in the wells) to stimulate TR transactivation. The assay plates were incubated at 37 C for 23.5 h, and then 1 uL of CellTiter-Fluor reagent (Promega, Madision, WI) of measuring cytotoxicity was added to each well using a Bioraptr Flying Reagent Dispenser (FRD) workstation (Beckman Coulter, Indianapolis, IN, USA). The plates were incubated at 37C and 5% CO2 for additional 30 min, and fluorescence intensity was measured by a ViewLux plate reader (PerkinElmer, Shelton, CT).
Potency means the concentration at half of the fitted maximal effect.

Compound | Potency
NCCOCCO | inactive
CC(=O)Oc1ccc(C(c2ccc(OC(C)=O)cc2)c2ccccn2)cc1 | inactive
COc1cc([C@H]2Oc3cc([C@H]4Oc5cc(O)cc(O)c5C(=O)[C@@H]4O)ccc3O[C@@H]2CO)ccc1O | inactive
Oc1ccc(C(c2ccc(O)cc2)C(Cl)(Cl)Cl)cc1 | 60.9 µM (active) and 61.1 µM (active)
NCCS(=O)(=O)O | inactive and 28.4 µM (active)
Cc1ccc(C(C)(C)C)cc1 | inactive
O=C(O)CCCCCCCCCCCC(=O)O | inactive
CC1(C)NC(=O)N(c2ccc([N+](=O)[O-])c(C(F)(F)F)c2)C1=O | inactive
O=[Se](O)O | inactive
Clc1ccc(Sc2cc(Cl)c(Cl)cc2Cl)cc1 | inactive
Nc1cc(Cl)c(N)c(Cl)c1 | inactive
ClC/C=C/CCl | inactive
CC(=O)Oc1c(C)c(C)c2c(c1C)CC[C@@](C)(CCC[C@H](C)CCC[C@H](C)CCCC(C)C)O2 | inactive
C=C1C[C@H]2[C@@H]3C=C(C)C4=CC(=O)CC[C@]4(C)[C@H]3CC[C@]2(C)[C@@]1(OC(C)=O)C(C)=O | inactive
COCCOCCOCCO | inactive
O=S1(=O)CCCO1 | inactive
Nc1cc([N+](=O)[O-])ccc1C(=O)O | inactive
C[N+](C)(C)CCO | inactive
C[C@]12CC[C@@H]3c4ccc(O)cc4CC[C@H]3[C@@H]1CC[C@@H]2O | inactive
C1COCCN1 | inactive

Compound | Potency
c1ccc2c(c1)ccc1cc3c(ccc4ccccc43)cc12 | inactive
O=C(O)c1ccc(O)cc1 | inactive
O=C1CCc2ccccc2O1 | inactive
COc1ccc(C(=O)c2ccccc2O)c(O)c1 | inactive
C=C[C@H]1CN2CC[C@H]1C[C@H]2[C@H](O)c1ccnc2ccc(OC)cc12 | inactive and 43.3 µM (active)
C=C[C@H]1CN2CC[C@H]1C[C@@H]2[C@@H](O)c1ccnc2ccc(OC)cc12 | inactive
CC(C)[C@@H]1CC[C@@H](C)CC1=O | inactive
COc1ccc2nc(N)sc2c1 | inactive
Brc1nc2ccccc2s1 | inactive
Cc1ccc(C)c(O)c1 | inactive
CCC(=O)O[C@H]1[C@H](O[C@@H]2[C@@H](C)[C@H](O[C@H]3C[C@@](C)(OC)[C@@H](O)[C@H](C)O3)[C@@H](C)C(=O)O[C@H](CC)[C@@](C)(O)[C@H](O)[C@@H](C)C(=O)[C@H](C)C[C@@]2(C)O)O[C@H](C)C[C@@H]1N(C)C | 13.3 µM (active) and 36.1 µM (active)
C=C[Si](OCCOC)(OCCOC)OCCOC | inactive
CCCCCC1C(=O)CCC1CC(=O)OC (stereo not given) | inactive
CC(=O)[C@H]1CC[C@H]2[C@@H]3CC=C4C[C@@H](O)CC[C@]4(C)[C@H]3CC[C@]12C | inactive
Cc1ccc([N+](=O)[O-])c(C)c1 | inactive
COC(=O)c1ccc(C)cc1 | inactive
CC/C=C\C/C=C\C/C=C\CCCCCCCC(=O)O | inactive
CC[C@]12CCCN3CCc4c(n(c5ccccc45)[C@@](O)(C(=O)OC)C1)[C@@H]32 | inactive
C=CC(=O)OCCCC | inactive
Nc1ccc2c(c1)C(=O)c1ccccc1C2=O | inactive
